By viability is commonly meant a read-out of living cells in per cent, often relative to untreated cells. A word on the inhibition: it is the change of the read-out against control, counted positive when it falls.

Records with an inconclusive call do not appear. Activity calls are given as the source filed them.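 How the source made its calls, unless noted: active means Her2 level under about 52% in both replicate screens, with viability over 70% of control (limit read from the data); inconclusive means Her2 under the limit in one screen only, or viability under 70%; inactive means Her2 level above the set limit.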

Assay [1] in a line: reducers of endogenous Her2 protein level, primary screen, SKBR3 breast tumor cells, AlphaScreen, ATP viability (AID 461).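 On Her2 level: lower value means less Her2 protein in the cells.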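 On viability: percent of carrier control wells set as 100% viability.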 The conditions noted are these: 18-24 h, measured here: SKBR3 viability, ATP luminescence, at 10 µM.
Assay [2] concerns the target Receptor tyrosine-protein kinase erbB-2 (Homo sapiens) (UniProt P04626). Described as above. The conditions noted are these: 18-24 h, at 10 µM, stronger effect = lower value.
Assay [3] is described as follows: SK-BR-3 cell growth inhibitors, pilot screen, 24 h, human (AID 572;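 active means viability at or below 10% of carrier control in both of two separate runs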;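 further: compound exposure lasted between 18 and 24 h rather than exactly 24 h; 100% = carrier-treated control wells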). The note with it: SK-BR-3 viability, CellTiter-Glo luminescence, at 10 µM, stronger effect = lower value. (In general: Cellular ATP, detected with luciferase, serves as a proxy for viable cell number.)
Assay [4] can be described thus: HUVEC growth inhibition – cell-based, human, primary screen (AID 575;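 active means viability at or below 30% in both replicate assays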;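 further: 100% = median of untreated cell wells with 0.1% DMSO on each plate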). The conditions noted are these: HUVEC proliferation, CellTiter-Glo luminescence, 72 h; at 10 µM; stronger effect = lower value.
The nature of assay [5]: growth inhibitors of H69AR lung tumor, primary screen, human, duplicate replicates (AID 580;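 active means viability at or under a set limit in both replicates, limit being median viability minus 3 SD, cut at about 48% in these data, passing the limit was not always enough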;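 further: 100% = mean luminescence of untreated wells and 0% = no signal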). The note with it: H69AR lung tumor cells viability, ATP luminescence, 72 h; at 10 µM; stronger effect = lower value.
Assay [6] can be described thus: reversal of MRP1-mediated doxorubicin resistance, pilot screen, H69AR cells, doxorubicin co-treatment (AID 601;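 active means viability loss from added drug above about 55%, and viability with drug at most 40%, in both replicates, limit read from the data, passing the limit was not always enough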). The conditions noted are these: CellTiter-Glo, 72 h, at 10 µM; for differential viability (reversal): stronger effect = higher value.
Assay [7] is described as follows: 384-well plate pilot, post-Golgi transport modulator project, inhibition of yeast transport mutant growth (AID 636; in the data active means inhibition above about 31%). The note with it: absorbance 615 nm, about 18 h, stronger effect = higher value.
Assay [8] is described as follows: growth suppression of yeast trafficking mutant, preliminary HTS, modulators of trafficking downstream of Golgi apparatus project, 1536-format plate, OD 615 nm (AID 637; in the data active means inhibition above about 30%). The conditions noted are these: yeast transport mutant growth, absorbance 615 nm, 18 h; stronger effect = higher value.
Assay [9] can be described thus: OD615 S. cerevisiae growth inhibition, permissive medium, pilot counter-assay, permissive growth control for S. cerevisiae lifespan shortening project (AID 705;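 active means growth inhibition above 25% in both replicates, a cutoff set 3 SD above the mean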). The note with it: OD615, 24 h, at 10 µM, stronger effect = higher value.
A short description of assay [10]: Restrictive medium S. cerevisiae growth inhibition, OD615, pilot screen of yeast lifespan reduction project, restrictive growth control (AID 706;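 active means growth inhibition above a set limit, 3 SD over mean compound inhibition, in both replicates, cut at about 43% in these data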;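 further: modified DeaD lifespan yeast strain shifted to restrictive glucose medium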). The note with it: OD615, 48 h, at 10 µM, stronger effect = higher value.
A short description of assay [11]: viability gain of MRP-1-high H69AR cells under doxorubicin, pilot screen, MRP-1 activator project, CellTiter-Glo, duplicate (AID 807;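 active means viability increase at or above a cutoff of the median across tested compounds plus 3 SD, cut at about 8.5% in these data, passing the limit was not always enough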;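 further: compound pretreatment 18-22 h then 72 h combined with doxorubicin; 0% = doxorubicin alone and 100% = vehicle without doxorubicin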). The conditions noted are these: H69AR viability with doxorubicin, CellTiter-Glo luminescence; at 10 µM; stronger effect = higher value.
Assay [12] can be described thus: growth suppression of beta-catenin knockout HCT116, pilot screen, human colon tumor cells (AID 823;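 active means cell viability at or below a set limit in both duplicate runs, the limit being the all-compound median minus 4 SD, cut at about 23% in these data, passing the limit was not always enough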;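 further: 0% = wells killed by 20 µM Hyamine and 100% = untreated DMSO cell wells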). The note with it: CellTiter-Glo, 60 h, at 10 µM, stronger effect = lower value.
Assay [13] in a line: growth suppression of PTEN-deleted HCT116, pilot screen, cell-based, HCT116 clonal line, CellTiter-Glo (AID 824;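 active means viability at or below 27.92% in each of two runs, the all-compound median minus 4 SD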;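 further: 0% = 20 µM Hyamine control and 100% = vehicle cell control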). The conditions noted are these: 60 h, at 10 µM, stronger effect = lower value.
The nature of assay [14]: inhibitors of the yeast RAM network, pilot screen, dse1pr::URA3 reporter, 5-FOA selection (AID 869;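 active means inhibition over a set limit, the all-compound mean plus 3 SD, in both replicate runs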;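 further: 0% = DMSO wells with no growth and 100% = 10 µM 1-NA-PP1 with full growth; RAM network block rescues cells from 5-FOA so hits raise OD615 growth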). The conditions noted are these: S. cerevisiae dse1pr::URA3 5-FOA growth, OD615, 2 d; at 10 µM; stronger effect = higher value; strain carries analog-sensitive mutant Cbk1 kinase.
A short description of assay [15]: RAM signaling pathway blockade in yeast – S. cerevisiae, Pdr1DBD-CYC8 efflux-inhibited sensitized strain, primary screen (AID 1298;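 active means RAM network inhibition above 8.4% in each of two replicates, 3 SD over the compound average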;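 further: 0% = DMSO untreated cells without growth and 100% = 10 µM 1-NA-PP1 full growth; higher means more yeast growth rescued from 5-FOA killing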). The note with it: S. cerevisiae cbk1-as DSE1-URA3 strain, 5-FOA growth OD615, 2 d; at 50 µM; stronger effect = higher value.
[16] abbreviates: H69AR cells + 2 uM doxorubicin, measured here: viability with 2 uM doxorubicin, stronger effect = lower value.
[17] abbreviates: H69AR cells, compound alone cytotoxicity.

Sequence of Receptor tyrosine-protein kinase erbB-2 (Homo sapiens) (P04626 whole entry, looked up): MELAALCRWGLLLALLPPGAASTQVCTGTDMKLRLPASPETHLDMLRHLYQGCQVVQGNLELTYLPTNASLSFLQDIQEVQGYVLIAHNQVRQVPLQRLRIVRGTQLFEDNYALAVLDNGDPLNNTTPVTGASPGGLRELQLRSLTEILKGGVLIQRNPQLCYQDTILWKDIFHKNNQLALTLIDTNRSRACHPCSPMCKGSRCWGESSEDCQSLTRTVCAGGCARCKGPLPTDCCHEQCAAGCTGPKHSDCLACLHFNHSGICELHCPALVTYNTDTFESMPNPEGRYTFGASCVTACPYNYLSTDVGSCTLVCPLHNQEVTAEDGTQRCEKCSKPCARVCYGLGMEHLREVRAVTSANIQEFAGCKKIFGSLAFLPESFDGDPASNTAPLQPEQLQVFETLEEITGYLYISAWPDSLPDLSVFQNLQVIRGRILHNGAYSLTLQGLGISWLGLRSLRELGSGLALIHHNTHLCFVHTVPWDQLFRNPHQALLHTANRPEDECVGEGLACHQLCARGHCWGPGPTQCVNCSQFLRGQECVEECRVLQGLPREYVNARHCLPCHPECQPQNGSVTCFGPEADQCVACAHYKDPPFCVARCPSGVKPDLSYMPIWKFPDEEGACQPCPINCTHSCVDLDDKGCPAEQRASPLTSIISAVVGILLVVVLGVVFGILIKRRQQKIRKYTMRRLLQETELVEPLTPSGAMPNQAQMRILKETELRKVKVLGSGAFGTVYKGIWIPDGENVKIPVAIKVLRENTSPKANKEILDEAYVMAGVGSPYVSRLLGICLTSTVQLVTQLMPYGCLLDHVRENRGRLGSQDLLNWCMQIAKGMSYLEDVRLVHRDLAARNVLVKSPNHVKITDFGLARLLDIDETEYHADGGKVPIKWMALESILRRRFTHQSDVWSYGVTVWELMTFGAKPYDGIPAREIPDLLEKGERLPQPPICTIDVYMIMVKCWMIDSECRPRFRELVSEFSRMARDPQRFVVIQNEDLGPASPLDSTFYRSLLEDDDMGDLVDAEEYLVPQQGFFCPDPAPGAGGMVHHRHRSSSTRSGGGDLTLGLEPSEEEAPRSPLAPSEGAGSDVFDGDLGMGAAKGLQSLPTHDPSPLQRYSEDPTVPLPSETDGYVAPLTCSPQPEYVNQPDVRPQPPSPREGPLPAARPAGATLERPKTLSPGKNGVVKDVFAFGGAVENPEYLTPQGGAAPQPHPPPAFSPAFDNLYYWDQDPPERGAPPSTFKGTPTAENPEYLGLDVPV

`O=C(Cn1ncc2c1-c1ccccc1OC2)Nc1ccc(Cl)cn1`: the viability in [1] was 91.5%; in [3], 91.5% (inactive); in assay [4], 80.1% (inactive); in [5], 99.3% (inactive); in assay [6] (setting [16]) it was 91.5%; in assay [6] (setting [17]), 99.3%. Also, the viability in assay [12] was 95.9% (inactive); in [13], 95.1% (inactive). The Her2 level in assay [2] is 95% (inactive). Further, the differential viability (reversal) in assay [6] (H69AR cells + 2 uM doxorubicin) is 7.75% (inactive). In addition, the inhibition in assay [7] is -0.26% (inactive); in assay [8], -5.5% (inactive); in [14] it was 4.09% (inactive). Moreover, the growth inhibition in [9] is 1.63% (inactive); in assay [10] it was 0.96% (inactive). The viability increase in [11] was -3.35% (inactive). The RAM network inhibition in assay [15] was 0.83% (inactive).
For the compound `CN1CCN(CCCNC(=O)Cn2ncc3c4ccccc4n(C)c3c2=O)CC1`, the viability was 84% in [1]; 84% (inactive) in [3]; 82.7% (inactive) in assay [4]; 86% (inactive) in [5]; 94.1% in [6] (setting [16]); 86% in assay [6] (setting [17]). Further, the viability in [12] was 92.9% (inactive); in assay [13], 100% (inactive). Also, the Her2 level in [2] was 129% (inactive). Besides, in assay [6] (H69AR cells + 2 uM doxorubicin), the differential viability (reversal) is -8.1% (inactive). Further, the values for the inhibition in [7], in [8] and in assay [14] were 1.15% (inactive), 10.8% (inactive) and 3.37% (inactive), respectively. Besides, the growth inhibition in assay [9] was -16.9% (inactive); in assay [10] it was -28.7% (inactive). In assay [11], the viability increase was -1.44% (inactive). The RAM network inhibition in assay [15] is 4.04% (inactive).
With `c1ccc(-n2ncc3c(NC4CCCCCC4)ncnc32)cc1`, the viability in assay [1] is 83.5%; in assay [3], 83.5% (inactive); in assay [4], 75.2% (inactive); in assay [5], 45.8% (active); in assay [6] (setting [16]), 74%; in [6] (setting [17]), 45.8%. In addition, the viability was 88.4% (inactive) in assay [12] and 65.7% (inactive) in assay [13]. Moreover, the Her2 level in [2] was 77% (inactive). Further, the differential viability (reversal) in [6] (H69AR cells + 2 uM doxorubicin) is -28.2% (inactive). For the same compound, the inhibition in assay [7] was -4.93% (inactive); in [8], 1.67% (inactive); in assay [14], 1.17% (inactive). In addition, the growth inhibition was -7.69% (inactive) in [9] and -4.42% (inactive) in assay [10]. Further, the viability increase in assay [11] was -2.91% (inactive). For the same compound, in assay [15], the RAM network inhibition is 6.78% (inactive).
Take `O=C(C1CCCN(S(=O)(=O)c2cccnc2)C1)N1CCn2c1nc1ccccc12` (stereo not given): the viability in assay [1] was 90.5%; in assay [3], 90.5% (inactive); in assay [4], 105% (inactive); in [5] it was 95.8% (inactive); in assay [6] (setting [16]), 86.1%; in assay [6] (setting [17]), 95.8%. Moreover, the viability in assay [12] was 101% (inactive); in assay [13] it was 99.3% (inactive). For the same compound, the Her2 level in assay [2] was 103% (inactive). The differential viability (reversal) in [6] (H69AR cells + 2 uM doxorubicin) was 9.65% (inactive). For the same compound, the inhibition in [7] was 0.51% (inactive); in [8] it was -0.33% (inactive); in assay [14], 0.46% (inactive). The growth inhibition was 5.56% (inactive) in assay [9] and 4.04% (inactive) in [10]. For the same compound, the viability increase in assay [11] is 0.72% (inactive). The RAM network inhibition in [15] is 1.55% (inactive).
As for `CC1CCc2nn(CC(=O)NCCCN3CCOCC3)cc2C1` (stereo not given), the viability was 99.5% in assay [1]; 99.5% (inactive) in assay [3]; 85.6% (inactive) in assay [4]; 90.5% (inactive) in [5]; 88.1% in assay [6] (setting [16]); 90.5% in [6] (setting [17]). The viability is 104% (inactive) in assay [12] and 95% (inactive) in [13]. Moreover, in assay [2], the Her2 level is 102% (inactive). Besides, the differential viability (reversal) in assay [6] (H69AR cells + 2 uM doxorubicin) is 2.46% (inactive). The inhibition is -3.97% (inactive) in assay [7], -0.83% (inactive) in assay [8] and 3.4% (inactive) in assay [14]. Moreover, the growth inhibition in assay [9] was 7.55% (inactive); in [10], 6.69% (inactive). Besides, the viability increase in [11] is -1.14% (inactive). In addition, the RAM network inhibition in assay [15] is 1.33% (inactive).

Values taken from PubChem BioAssay.
